Test results published in publication PMC4336329 (PLoS ONE, 2015).
About 14,000 (4.5%) of roughly 310,000 compounds showed an effect of 50% or more. The effect is printed as a negative number. The sample holds strong results, similar compounds and a random draw of the others, so the mix is not that of the screen.

What follows are molecules tested against human ether-à-go-go-related gene (hERG) potassium channel (human, UniProt Q12809) (assay: primary screen, population patch clamp on CHO cells stably expressing hERG; higher = less effect of the substance).
Chain of human ether-à-go-go-related gene (hERG) potassium channel (Q12809 whole entry, looked up): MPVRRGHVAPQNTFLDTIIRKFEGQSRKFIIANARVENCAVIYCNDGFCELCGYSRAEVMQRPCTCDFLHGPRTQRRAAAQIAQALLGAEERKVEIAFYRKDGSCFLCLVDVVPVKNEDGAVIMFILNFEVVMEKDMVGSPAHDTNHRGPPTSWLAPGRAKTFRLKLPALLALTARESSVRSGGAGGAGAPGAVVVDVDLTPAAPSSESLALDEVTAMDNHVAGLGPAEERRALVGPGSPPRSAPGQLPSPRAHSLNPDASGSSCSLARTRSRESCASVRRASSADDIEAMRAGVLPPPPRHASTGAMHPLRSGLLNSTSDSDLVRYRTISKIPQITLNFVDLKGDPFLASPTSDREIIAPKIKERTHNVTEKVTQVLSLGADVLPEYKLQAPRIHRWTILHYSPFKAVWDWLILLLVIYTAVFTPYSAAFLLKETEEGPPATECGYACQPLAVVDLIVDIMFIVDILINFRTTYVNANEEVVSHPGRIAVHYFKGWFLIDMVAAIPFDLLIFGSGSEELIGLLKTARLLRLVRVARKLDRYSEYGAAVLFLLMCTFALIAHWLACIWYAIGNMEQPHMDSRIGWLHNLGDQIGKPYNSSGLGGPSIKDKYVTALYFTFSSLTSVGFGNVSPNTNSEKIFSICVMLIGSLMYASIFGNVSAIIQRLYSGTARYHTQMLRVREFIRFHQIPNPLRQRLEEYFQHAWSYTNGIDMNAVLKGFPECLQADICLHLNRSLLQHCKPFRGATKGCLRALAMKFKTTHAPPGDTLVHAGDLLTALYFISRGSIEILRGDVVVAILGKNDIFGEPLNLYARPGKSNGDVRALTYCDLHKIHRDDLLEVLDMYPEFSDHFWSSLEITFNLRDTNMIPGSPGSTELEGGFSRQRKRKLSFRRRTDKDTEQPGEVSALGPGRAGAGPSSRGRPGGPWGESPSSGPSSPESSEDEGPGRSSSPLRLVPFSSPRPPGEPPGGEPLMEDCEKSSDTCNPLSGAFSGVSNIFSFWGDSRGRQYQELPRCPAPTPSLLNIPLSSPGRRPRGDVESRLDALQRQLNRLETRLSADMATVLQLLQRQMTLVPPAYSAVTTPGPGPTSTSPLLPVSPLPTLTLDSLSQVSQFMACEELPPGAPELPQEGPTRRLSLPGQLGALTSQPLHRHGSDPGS
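Note: peak tail current of the secondary pulse compared with the same well before compound.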

SMILES	hERG current change (%, negative = inhibition) at 10uM [%]
Cc1[nH]c2ccc(OC(F)(F)F)cc2c1CCNCc1cccc([N+](=O)[O-])c1	-25.4
N#CCC(=O)Nc1ncn(Cc2ccccc2Cl)n1	15.4
Cc1cnc(C(=O)OC(C)C(=O)NCc2ccccc2)cn1 (stereo not shown)	3.99
CCSC1=C(C#N)C(c2ccc3c(c2)OCO3)C2=C(CCCC2=O)N1 (stereo not shown)	-23.4
Cc1c(C(=O)OC2CCC(C)CC2)[nH]c2c1C(=O)CCC2 (stereo not shown)	-3.25
O=C(OC(C(=O)c1c[nH]c2ccccc12)c1ccccc1)c1cnccn1 (stereo not shown)	1.77
CC(C)CC(=O)Nc1ccccc1-c1nnn(CC(=O)N2CCc3ccccc3C2)n1	-37.3
Cc1ccc(NC(=O)C(=O)NNC(=O)c2ccccc2C)cc1Cl	-5.32
CCOC(=O)c1c(C)nc2c(c1-c1ccccc1)C(=O)CC(C)(C)C2	-16.8
COC(=O)CSc1nc2nc(C)cc(C)n2n1	4.29
CCOC(=O)C1CCCN(CC(O)COc2ccccc2C(C)=O)C1.Cl (stereo not shown)	-46.2
CCOC(=O)c1c(NC(=S)Nc2ccccc2)sc2c1CCN(C)C2	-74.2
CCOc1ccc(CN2CCN(Cc3ccc4cc(F)ccc4n3)CC2CCO)cc1 (stereo not shown)	-75.7
CC(c1ccc(F)cc1)n1c(-c2ccc3ccccc3n2)n[nH]c1=S (stereo not shown)	18.1
Nc1nc(CN2CCN(C(=O)c3ccco3)CC2)nc(Nc2cccc(Cl)c2)n1	-78.6
COc1ccc(CNC(=O)COC(=O)c2ccc3ncsc3c2)cc1OC	14.5
O=C(Cc1ccc([N+](=O)[O-])cc1)c1ccc(O)cc1O	-40.4
CCCOc1ccc(-c2nnn(CC(=O)N3CCCCC3)n2)cc1	12.9
COc1ccc(CNC(=O)CSc2nc3c(oc4ccccc43)c(=O)n2CC2CCCO2)cc1 (stereo not shown)	-60.6
COc1cc(C(=O)NCCCN2CCCC2=O)cc(OC)c1OC	-2.96
CCOC(=O)c1ccc(NC(=O)COc2ccccc2CNCCO)cc1	-24
O=C(COc1ccc2c3c(c(=O)oc2c1)CCC3)NC(Cc1ccc(Cl)cc1)C(=O)O (stereo not shown)	3.55
CCC(C)(C)n1nnnc1C(c1cccnc1)N1CCCC(C)C1 (stereo not shown)	3.14
O=C(NC1CC1)c1cccc(Br)c1	0.381
Cc1csc(SCC(=O)Nc2cc(S(=O)(=O)N3CCOCC3)ccc2N2CCOCC2)n1	-45.8
CCNC(=S)N1CCN(CC(=O)Nc2ccc(Br)cc2)CC1	-61.4

SMILES	hERG current change (%, negative = inhibition) at 10uM [%]
CCN1CCSc2ccc(C(=O)Nc3ccc(NC(C)=O)cc3)cc21	1.22
Cc1cc(C)nc(SCc2nnc(SCC(N)=O)n2Cc2ccco2)n1	-7.19
N#C/C(=C\c1cccnc1)c1ccccc1[N+](=O)[O-]	4.04
O=C(O)[C@H]1CCCC[C@H]1C(=O)Nc1ccc(Nc2ccccc2)cc1	4.15
CCCOP(=O)(c1ccc(N(C)C)cc1)C(O)c1cc(OC)ccc1OC (stereo not shown)	0.331
CCSc1nc2ccccc2n1Cc1cccc([N+](=O)[O-])c1	-69.7
CCOc1ccc(CNCCc2ccc(S(N)(=O)=O)cc2)cc1.Cl	-70.1
COC(=O)C1=C(C)N(Cc2ccccc2)C(=NCC(C)C)N[C@H]1c1ccccc1	-55.9
Cc1oc2nc(SCCCC(=O)NCCCO)nc(N)c2c1C	9.44
Cc1cc(NC(=O)Nc2ccc(F)cc2)no1	-8.3
COCCN=C1NN=C(c2ccc(C)c([N+](=O)[O-])c2)CS1	11.7
CSc1ncccc1C(=O)OCC(=O)N1CC(=O)Nc2ccccc21	8.21
COc1ccc(N(CC(=O)N2CCc3ccccc3C2)S(=O)(=O)c2ccccc2)cc1	-32.1
COc1ccc(C(=O)C2CCCN(Cc3cccn3-c3ccc(Cl)cn3)C2)c(OC)c1 (stereo not shown)	-76
Cn1c2ccccc2c2nnc(SCC(N)=O)nc21	-7.5
O=C(Nc1cccc2ccccc12)/C(=C\c1cccc([N+](=O)[O-])c1)NC(=O)c1cccs1	-70.1
CCCNC(=O)C(=O)Nc1ccc2c(c1)N(S(=O)(=O)c1cccs1)CCC2	-33.6
Cc1ccc2cc(C3CC(c4ccco4)=NN3S(C)(=O)=O)c(Cl)nc2c1 (stereo not shown)	-15
CCn1c(SC(C)C(=O)N2CCOCC2)nc2sc(C)c(C)c2c1=O (stereo not shown)	3.37
COc1ccc(OCC(=O)N/N=C2\CCCCc3ccccc32)cc1	-12.3
O=[N+]([O-])c1ccc(Sc2n[nH]c(-c3ccco3)n2)nc1	-0.59
CCC(C)N1C(=O)C2C(C(=O)Nc3cccc(OC)c3)C3C=CC2(O3)C1C(=O)NC1CCCCC1C (stereo not shown)	-6.83
COc1ccc(CN2CCNCC2)c(OC)c1OC	9.67
COc1ccc(CC(=O)Nc2c3c(nn2-c2cccc(Cl)c2)CS(=O)C3)cc1 (stereo not shown)	-37.1
CCCCCC(=O)N1CCN(S(=O)(=O)c2ccc3c(c2)OCCCO3)CC1	-18.7
Cc1ccc(C(=O)CC2(O)C(=O)N(CN3CCOCC3)c3ccccc32)cc1 (stereo not shown)	-2.38
